PubChem BioAssay (NCATS)
Inconclusive results are not listed. Unmarked numbers belong to inactive results. Activity calls are given as the source filed them. Calls follow the shape of the dose curve; as a rule, active = well fitted cell-killing curve with a large enough effect; inconclusive = small, poorly fitted or top-dose-only effect, or effect the other way; inactive = no such curve, though single readings can be large or run the other way.

Key:
[1] = Quantitative High-Throughput drug screen in 47 multiple myeloma cell lines against the NCATS MIPE library collection: SKMM1_PLB cell viability assay (AID 1919863); conditions: SKMM1 myeloma viability, CellTiter-Glo ATP, 48 h; viability: stronger effect = lower value; also: nearly all actives have a fitted effect of over 35% in size; also: potency is read from the fitted curve at half-maximal effect
How it was run: (§1)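 Cells were exposed to library compounds for 48 hours, after which ATP was measured by CellTiter-Glo. Signal was taken as median relative luminescence units.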

[2] = Quantitative High-Throughput drug screen in 47 multiple myeloma cell lines against the NCATS MIPE library collection: XG6_PLB cell viability assay (AID 1919865); also: nearly all actives have a fitted effect of over 40% in size; also: potency is read from the fitted curve at half-maximal effect
How it was run: as §1

[3] = Quantitative High-Throughput drug screen in 47 multiple myeloma cell lines against the NCATS MIPE library collection: OCIMY7_PLB cell viability assay (AID 1918987); conditions: OCI-MY7 myeloma viability, CellTiter-Glo ATP, 48 h; viability (% of DMSO): at 45.8 µM (top of the series); also: potency is read from the fitted curve at half-maximal effect; nearly all actives have a fitted effect of over 65% in size
How it was run: as §1

[4] = Quantitative High-Throughput drug screen in 47 multiple myeloma cell lines against the NCATS MIPE library collection: OCIMY5_PLB cell viability assay (AID 1918988); also: nearly all actives have a fitted effect of over 65% in size; also: potency is read from the fitted curve at half-maximal effect
How it was run: as §1

[5] = Quantitative High-Throughput drug screen in 47 multiple myeloma cell lines against the NCATS MIPE library collection: U266_ATCC cell viability assay (AID 1919864); also: nearly all actives have a fitted effect of over 35% in size; also: potency is read from the fitted curve at half-maximal effect
How it was run: as §1

[6] = Quantitative High-Throughput drug screen in 47 multiple myeloma cell lines against the NCATS MIPE library collection: XG1_PLB cell viability assay (AID 1919866); also: nearly all actives have a fitted effect of over 35% in size; also: potency is read from the fitted curve at half-maximal effect
How it was run: as §1

[7] = Quantitative High-Throughput drug screen in 47 multiple myeloma cell lines against the NCATS MIPE library collection: OPM1_PLB cell viability assay (AID 1918989); also: nearly all actives have a fitted effect of over 40% in size; also: potency is read from the fitted curve at half-maximal effect
How it was run: as §1

[8] = Quantitative High-Throughput drug screen in 47 multiple myeloma cell lines against the NCATS MIPE library collection: KMS34_JCRB cell viability assay (AID 1918985);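 also: 100% = DMSO-only wells and 0% = media-only wells; nearly all actives have a fitted effect of over 40% in size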
How it was run: as §1

COc1cc(N2CCC(N3CCN(C)CC3)CC2)ccc1Nc1ncnc(Nc2ccccc2S(=O)(=O)C(C)C)n1
Potency [1]: 23.5 µM (active) | Potency [2]: 7.43 µM (active)

O=c1c(-c2ccc(O)cc2)coc2cc(OC3O[C@H](CO)[C@H](O)[C@H](O)[C@H]3O)cc(O)c12 (some centres not stated)
Potency [3]: 1.48 µM (active) | Potency [4]: 1.48 µM (active) | Potency [5]: 8.33 µM (active) | Potency [2]: 1.32 µM (active) | Potency [6]: 1.18 µM (active)

CN(C[C@@H]1COCCO1)S(=O)(=O)Nc1ccc2ccc3ncc(-c4cnn(C)c4)cc3c(=O)c2c1
Potency [3]: 0.469 µM (active) | Potency [4]: 3.72 µM (active) | Potency [7]: 2.35 µM (active)

CON=C(C(=O)N[C@@H]1C(=O)N2C(C(=O)OCOC(=O)C(C)(C)C)=C(C=Cc3scnc3C)CS[C@H]12)c1csc(N)n1
Potency [4]: inactive | Potency [7]: inactive | Potency [2]: 26.4 µM (active) | Potency [6]: 18.7 µM (active)

NC(=O)[C@@H](CCC(F)(F)F)N(Cc1ccc(-c2ncon2)cc1F)S(=O)(=O)c1ccc(Cl)cc1
Potency [4]: 23.5 µM (active) | Potency [7]: 20.9 µM (active) | Potency [1]: 0.187 µM (active)

CC(C)n1cnc2c(NCCCCCCNC(=O)OC(C)(C)C)nc(NCCO)nc21
Potency [4]: 29.6 µM (active) | Potency [7]: 20.9 µM (active) | Potency [2]: 26.4 µM (active) | Potency [6]: 23.5 µM (active)

O=c1ccn([C@@H]2O[C@H](CO)[C@H](O)[C@H]2O)c(=O)[nH]1
Potency [2]: inactive | Potency [6]: inactive

CC(C)(C)c1cc(C(=O)O)c(NC(=O)Nc2ccc3[nH]ncc3c2)s1
Potency [8]: inactive | Potency [2]: inactive | Potency [6]: inactive

Nc1nc(F)nc2c1ncn2[C@@H]1O[C@H](COP(=O)(O)O)[C@@H](O)[C@H]1O
Potency [3]: 18.7 µM (active) | Potency [4]: 23.5 µM (active) | Potency [5]: 0.526 µM (active)

COc1ccc2c(Oc3ccc(NC(=O)c4c(C)n(CC(C)(C)O)n(-c5ccccc5)c4=O)cc3F)ccnc2c1
Potency [3]: 16.6 µM (active) | Potency [4]: 23.5 µM (active) | Potency [2]: 20.9 µM (active) | Potency [6]: 14.8 µM (active)

Clc1ccc(CCC(Cn2ccnc2)Sc2c(Cl)cccc2Cl)cc1 (configuration not stated)
Potency [3]: 13.2 µM (active) | Potency [5]: inactive | Potency [2]: 23.5 µM (active)

CCOC(CN1C(=O)[C@](CC(=O)Nc2ccc(C)cc2)(NC(=O)Nc2ccc(C)cc2)c2ccccc21)OCC
Potency [4]: 26.4 µM (active) | viability [1]: 93.3%

O=C1Nc2ccc(Cl)cc2C(C#CC2CC2)(C(F)(F)F)O1 (configuration not stated)
Potency [4]: 16.6 µM (active) | Potency [7]: 20.9 µM (active) | Potency [5]: 23.5 µM (active) | Potency [6]: 16.6 µM (active)
